Pf growth 48h – Primary qHTS for delayed death inhibitors of the malarial parasite plastid, 48 hour incubation. P. falciparum luciferase growth in erythrocytes, 48 h. Potency, µM (titrated, usually from 28.7 µM), for inactives: top-dose activity change, negative = inhibition, usual class: inhibitors. actives 5.9% (n = 310,000); also: potency is read from the fitted curve at half-maximal effect; % is scaled to controls: 0 for no effect and ±100 for the full control effect
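First compound was added to culture medium, then infected red cells at 0.1% parasitemia and 2% hematocrit (final). After incubation at 37 C under 5% CO2, luciferase detection reagent was dispensed and light output recorded.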
Shiga inhibitor – A qHTS for Small Molecule Inhibitors of Shiga Toxin | Vero cells, Shiga toxin protein synthesis inhibition reporter | inhibition, % at 38.7 µM | actives 9.2% (n = 290,000); in the data active = inhibition mostly above about 28%, no sharp cut-off; inactive = mostly below about 43%; also: 0% is about no effect
Cycloheximide cs – Cycloheximide Counterscreen for Small Molecule Inhibitors of Shiga Toxin. cell reporter, cycloheximide protein synthesis inhibition counterscreen. max response, %. actives 12% (n = 300,000). AID 2314, 2010; in the data active = max response mostly above about 13%, no sharp cut-off; inactive = mostly below about 14%; also: read at 38.3 µM for the half of the compounds with a filed dose; 0% is about no effect
Pf growth 96h – Primary qHTS for delayed death inhibitors of the malarial parasite plastid, 96 hour incubation. Potency, µM (titrated, usually from 28.7 µM), for the others: top-dose activity change, negative = inhibition, hits mostly inhibitors. P. falciparum luciferase reporter growth, 96 h. actives 6.9% (n = 320,000); also: potency is read from the fitted curve at half-maximal effect; % is scaled to controls: 0 for no effect and ±100 for the full control effect
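Cell-based qHTS: luciferase-tagged P. falciparum in erythrocytes (2% hematocrit, 0.05% parasitemia final) incubated with compounds for 96 hours, 37 C, 5% CO2; luciferase detection reagent then added and luminescence measured.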
LASV entry inh – qHTS for Inhibitors of binding or entry into cells for Lassa Virus. actives 1.2% (n = 300,000). Lassa virus pseudotype entry inhibition, cell reporter. Potency, µM (top dose mostly 37.9 µM), for the others: at the highest dose activity change, negative = inhibition, actives largely listed as inhibitors; calls by dose curve; tested in HEK293 cells; also: potency is read from the fitted curve at half-maximal effect; % is scaled to controls: 0 for no effect and ±100 for the full control effect; nearly all actives have a fitted effect of over 50% in size
Marburg entry inh – qHTS for inhibitors of binding or entry into cells for Marburg Virus; Marburg virus pseudotyped entry inhibition, cell reporter; Potency, µM (highest dose often 37.8 µM), inactives show at the highest dose activity change, negative = inhibition, hits mostly inhibitors; actives 1.8% (n = 300,000); AID 540276, 2011; calls by dose curve; tested in HEK293 cells; also: potency is read from the fitted curve at half-maximal effect; % is scaled to controls: 0 for no effect and ±100 for the full control effect
* = called active by the depositor; ? = inconclusive; nt = not tested or not shown; + = active, no number; [ ] = another dose, or the depositor's remark. A selection: hits, their analogues and other compounds. The true share with any hit is near 19%. Unless noted, calls follow the shape of the dose curve; as a rule, active = well fitted inhibition curve with a large enough effect; inconclusive = small, poorly fitted or top-dose-only effect, or another doubt; inactive = no such curve, though single readings can be large or run the other way.

SMILES	Pf growth 48h	Shiga inhibitor	Cycloheximide cs	Pf growth 96h	LASV entry inh	Marburg entry inh
Cc1cc(C)cc(OCC(=O)Nc2ccc(Cl)c(-c3nc4ncccc4o3)c2)c1	nt	nt	nt	nt	-7%[46.1 µM]	-25%[46.1 µM]
O=C(Nc1cc(C(F)(F)F)ccc1N1CCOCC1)C1=COCCO1	-2%	nt	nt	?	-14%	3%
COc1ccc(OCC(=O)NC(CC(=O)O)c2ccc(OC)c(OC)c2)cc1 (stereo not given)	5%	-13	-3	25%	1%	22%[46.1 µM]
FC(F)(F)c1cc(-c2cccs2)nc2cc(-c3cccs3)nn12	?	19	2	?	nt	nt
CC(=O)c1ccc(N2CCN(S(=O)(=O)c3csc(C(N)=O)c3)CC2)cc1	?	32	3	16%	nt	nt
CSc1nc2ccc(NC(=O)CSc3nnc(N)s3)cc2s1	69%	49	33*	nt	2%	3%
COc1ccccc1C(=O)NC(=S)Nc1ccc(NC(=O)c2cccs2)cc1	?	35	-5	8%	-24%	?
CC(C)CNC(=O)C(=O)Nc1ccc2c(c1)N(S(=O)(=O)c1cccs1)CCC2	?	nt	nt	10µM*	?	3.2µM*
CN1CCC(Oc2ccccc2Sc2ccccc2)CC1	?	-6	-5	13µM*	8.2µM*	10µM*
CN(C)S(=O)(=O)c1cccc(COc2cccnc2[N+](=O)[O-])c1	12%	2	-3	29%	?	-13%[46.1 µM]
Nc1ncnc(Nc2cccc(F)c2)n1	19%	43	2	-6%	25%	?
CC(=O)N1N=C2C3CCN(CC3)C2C1c1ccc(Br)cc1 (stereo not given)	1%	6	-1	-6%	nt	nt
Cc1ccc(NC(=O)CSc2ccc3nnc(-c4ccccn4)n3n2)cc1	?	5	-2	13µM*	nt	nt
CSc1cccc(NC(=O)c2ccc3c(c2)c(C)c(C)n3Cc2ccc(F)cc2)c1	nt	nt	nt	nt	-15%[46.1 µM]	nt
C=CCc1ccc(OCCN2CCc3ccccc3C2)c(OC)c1	?	26	14	2%	4%	?
CC(=O)Nc1ccccc1OCC(=O)NC1CCCCC1C (stereo not given)	13%	nt	nt	17%	nt	nt
CCOC(=O)NC(=O)CSc1cc(C)c2cc(C)cc(C)c2n1	?	19	-2	?	-7%[46.1 µM]	1%[46.1 µM]
O=c1c(Cl)cc(Cl)nn1-c1ccccc1	-7%	-9	-2	-27%	?	16µM*
Cc1nc(CSc2nnc(C)s2)cs1	42%	-14	0	?	5%	10%
C=CCNC(=O)c1ccc2c(=O)n(Cc3ccccc3OC)c(=S)[nH]c2c1	3.3µM*	-6	9	22%	nt	nt
Cc1ccc2nc(SCC(=O)Nc3ccc(F)c([N+](=O)[O-])c3)[nH]c2c1	1%	-6	5	-16%	-12%	?
COC(=O)CN1C(=O)Nc2ccc(Br)cc2C1c1ccccc1 (stereo not given)	-23%	-6	-3	3.7µM*	12%	-46%[46.1 µM]
Cc1cccc(NC(=O)Nc2ccccc2[N+](=O)[O-])n1	50%	14	24*	-7%	nt	nt
C=CCOC(=O)C1=C(C)NC(SCC(=O)Nc2ccc(C)c(Cl)c2)=C(C#N)[C@@H]1c1ccco1	nt	nt	nt	nt	nt	10µM*
Cc1ccc(Nc2ncnc(-n3cccc3)n2)cc1Cl	280%	80*	32*	172%	nt	nt
SMILES	Pf growth 48h	Shiga inhibitor	Cycloheximide cs	Pf growth 96h	LASV entry inh	Marburg entry inh
Cn1c(=N)c(S(=O)(=O)c2ccc(Cl)cc2)cc2c(=O)n3ccccc3nc21	nt	nt	nt	nt	nt	0%
COC(=O)Cc1csc(Nc2ccccc2Cl)n1	40%	52*	36*	?	20%	?
O=C1NC[C@@H](Cc2ccc(O)cc2)N(CCc2cccc3ccccc23)C1=O	?	-7	-1	?	nt	nt
CC(C)(C)n1nnnc1CN1CCN(C(c2ccccc2)c2ccccc2)CC1	5.2µM*	4	10	-13%	?	?
Cc1coc2cc3oc(=O)c(CC(=O)NCCc4ccccc4F)c(C)c3cc12	nt	nt	nt	nt	-8%[46.1 µM]	9%[46.1 µM]
COc1cc(-c2nnc(CSc3nnc(Nc4ccc(Oc5ccccc5)cc4)s3)o2)cc(OC)c1OC	?	26	15*	?	?	?
Clc1ccc(-c2nnsc2SCc2ccccc2)cc1	-12%	49*	44*	-20%	-15%	4%
CCN1CCc2c(OCC(=O)Nc3ccc4c(c3)OCCO4)cccc2C1=O	-40%[1.15 µM]	-3	-7	6.6µM*	nt	nt
COc1ccccc1Oc1ccc(NC(=O)c2ccccc2)cc1	6%	47	28*	0%	23%	2%[46.1 µM]
O=C(Nc1ccc(S(=O)(=O)Nc2ncccn2)cc1)c1cccc(Cl)c1	nt	nt	nt	nt	1%[46.1 µM]	nt
C#C[C@]1(OC(C)=O)CC[C@H]2[C@@H]3CCC4=C[C@@H](OC(C)=O)CC[C@@H]4[C@H]3CC[C@@]21C	-27%	nt	nt	?	nt	nt
Nc1nc(-c2ccccc2)cc(C(F)(F)F)n1	12%	-6	-3	216%	?	0%
COc1ccc(NC(=O)c2c(NC(=O)C(F)(F)F)sc3c2CCCCC3)cc1	nt	nt	nt	nt	3.2µM*	nt
Cc1cc(=O)[nH]c(COc2ccccc2)n1	56%	-8	3	nt	1%	4%
CCn1cc(C(=O)Nc2ccc3c(c2)OCCO3)c2cc(OC)c(OC)cc2c1=O	nt	29	12*	?	nt	nt
CCCCN(CC)CCNC(=O)c1cc2c(=O)n(C)c3ccccc3c2s1	?	25	-2	?	?	7.9µM*
O=C(O)Cn1c(-c2ccccn2)nc2ccccc21	59%	46*	32*	127%	nt	nt
CN(CCNC(=O)c1ccc(CS(=O)(=O)c2ccc(Br)cc2)o1)CCc1ccccc1	-15%	5	-2	?	nt	nt
CC(=O)N[C@@H]1C(O[C@H]2O[C@H](C(=O)O)C(O)[C@H](O)[C@H]2O)[C@H](O)[C@@H](CO)O[C@H]1O[C@@H]1C(C(=O)O)O[C@@H](O[C@H]2[C@H](O)[C@@H](CO)OC(O)[C@@H]2NC(C)=O)[C@H](O)[C@H]1O (stereo not given in full)	2%	nt	nt	1.7µM*	nt	nt
O=C1CCc2cc(S(=O)(=O)Nc3ccccc3F)cc3c2N1CCC3	2%	nt	nt	53%	-1%[46.1 µM]	?
CCOc1ccccc1C1C(C(=O)Nc2ccccc2)=C(C)Nc2c(C(=O)Nc3ccc(F)cc3)cnn21 (stereo not given)	nt	nt	nt	nt	-23%[46.1 µM]	?
O=C(CSc1nnc(-c2cccnc2)n1-c1ccc(SC(F)F)cc1)N1CCCc2ccccc21	?	-7	-2	10µM*	-1%	7%
C=CCOc1c(Br)cc(/C=N/Nc2ccc(C(=O)O)cc2)cc1OCC	-5%	+	79*	32%	?	6%
